# FBPA coupling cs – counter-screen for Giardia aldolase inhibitors: coupling enzyme system; coupling enzyme system counterscreen, AmpLite Red fluorescence; activity change, negative = inhibition, % at 58.2 µM, hits read low; actives 0.67% (n = 290,000); AID 2472; in the data active = activity change below about -30%
#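 Final compound at 57.5 uM, incubated 10 min at RT with coupling enzyme reagent (glyceraldehyde-3-phosphate), then 20 min with substrate and AmpLite Red detection. Fluorescence read at 525/598 nm; tests interference with the coupling assay, not aldolase inhibition.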
# JMJD2E inh – inhibitors of human JMJD2E histone demethylase; actives 1.6% (n = 230,000); JMJD2E catalytic domain, FDH-coupled NADH fluorescence (FDH is formaldehyde dehydrogenase); Potency, µM (doses to about 57.1 µM), for the others: top-dose activity change, negative = inhibition, actives largely listed as inhibitors; B2RXH2; active = well fitted inhibition curve with a large enough effect, not every such curve was filed as active; inconclusive = small, poorly fitted or top-dose-only effect, or another doubt; inactive = no such curve, though single readings can be large or run the other way;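 note: potency is the fitted concentration of half-maximal effect; 0% = wells with enzyme and -100% = buffer wells without enzyme; nearly all actives have a fitted effect of over 50% in size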
# ALDH1A1 block – blocks purified human ALDH1A1 activity. P00352. actives 7.3% (n = 220,000). Purified ALDH1A1, NADH fluorescence, propionaldehyde substrate. AID 1030. Potency, µM (doses to about 75.3 µM), inactives show top-dose activity, negative = inhibition, hits mostly inhibitors; active = well fitted inhibition curve with a large enough effect, not every such curve was filed as active; inconclusive = small, poorly fitted or top-dose-only effect, or another doubt; inactive = no such curve, though single readings can be large or run the other way;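 note: potency is the fitted concentration of half-maximal effect; plate controls were no enzyme wells and a reference inhibitor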
# NPSR antagonist – blocks cAMP signaling of the human neuropeptide S receptor; actives 1% (n = 220,000); Potency, µM (highest dose often 38.3 µM), without a hit: at the top dose activity change, negative = inhibition, actives largely listed as inhibitors; AID 1461; Q6W5P4; CHO-NPSR cells, cAMP TR-FRET, antagonist mode; note: potency is the fitted concentration of half-maximal effect; nearly all actives have a fitted effect of over 50% in size
# Target sequence (Q6W5P4 whole entry, looked up): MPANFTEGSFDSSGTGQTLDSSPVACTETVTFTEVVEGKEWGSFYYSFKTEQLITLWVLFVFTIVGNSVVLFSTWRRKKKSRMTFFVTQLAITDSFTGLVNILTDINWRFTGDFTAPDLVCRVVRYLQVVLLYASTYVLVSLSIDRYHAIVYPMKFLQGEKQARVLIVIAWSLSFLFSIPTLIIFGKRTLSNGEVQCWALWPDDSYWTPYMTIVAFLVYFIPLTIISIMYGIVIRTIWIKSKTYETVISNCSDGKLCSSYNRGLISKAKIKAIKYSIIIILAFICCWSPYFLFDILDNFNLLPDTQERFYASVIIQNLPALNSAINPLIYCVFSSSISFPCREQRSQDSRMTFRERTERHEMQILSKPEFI
# Sfp inh – blocks B. subtilis Sfp PPTase activity. actives 3.5% (n = 310,000). Q9F4F7. Biochemical Sfp PPTase activity, qHTS. Potency, µM, without a hit: largest response in the series, negative = inhibition, hits mostly inhibitors;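 note: the enzyme is Sfp with the accession as filed and its product quenches rhodamine fluorescence; potency is the fitted concentration of half-maximal effect; 0% = enzyme reaction without inhibitor and -100% = no enzyme wells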
#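 Compounds were incubated with enzyme (final 15 nM) for 15 min at room temperature before substrate addition started the reaction. Fluorescence at 525 nm excitation, 598 nm emission was recorded immediately and after 30 minutes.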
# GoLoco inh red – inhibitors of human Gai1-RGS12 GoLoco interaction (red fluorophore). P63096. Gai1:RGS12 GoLoco peptide FP, rhodamine, 10 min. actives 0.44% (n = 230,000). Potency, µM (series often up to 61.6 µM), for the others: at the highest dose activity, negative = inhibition, actives largely listed as inhibitors; active = well fitted inhibition curve with a large enough effect, not every such curve was filed as active; inactive = no such curve, though single readings can be large or run the other way; note: potency is the fitted concentration of half-maximal effect; nearly all actives have a fitted effect of over 30% in size
# Target sequence (P63096 whole entry, looked up): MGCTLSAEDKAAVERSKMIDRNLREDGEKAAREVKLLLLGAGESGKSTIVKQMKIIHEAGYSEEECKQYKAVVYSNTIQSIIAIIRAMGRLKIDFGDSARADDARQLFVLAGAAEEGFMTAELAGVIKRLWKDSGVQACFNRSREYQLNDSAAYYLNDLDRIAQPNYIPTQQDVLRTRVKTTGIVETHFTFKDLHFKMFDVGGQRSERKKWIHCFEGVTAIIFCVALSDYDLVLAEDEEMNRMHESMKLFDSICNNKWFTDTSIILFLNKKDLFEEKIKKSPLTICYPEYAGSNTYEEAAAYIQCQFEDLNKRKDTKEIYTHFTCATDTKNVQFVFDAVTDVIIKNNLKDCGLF
# Active calls of the source: *; ? = inconclusive; . = no result given; ! = not confirmed by another sample; [ ] = dose if it differs, or a comment. A selection: hits, their analogues and other compounds. The true share with any hit is near 8.5%. Unless noted, calls come from the whole dose curve; as a rule, active = well fitted curve in the direction sought with a large enough effect; inconclusive = small, poorly fitted or top-dose-only effect, or another doubt; inactive = no such curve, though single readings can be large; an effect the other way counts as inactive or inconclusive. Unless noted, % is set by controls: 0 for no effect and ±100 for the full control effect.
SMILES,FBPA coupling cs,JMJD2E inh,ALDH1A1 block,NPSR antagonist,Sfp inh,GoLoco inh red
CC(=O)Nc1ccc(SCC(=O)Nc2cc(C)on2)cc1,2.3,7.5%,22.4µM*,10.5%,?,8.2%
CC1=C(C(=O)Nc2ccc(C)cc2C)C(c2cccs2)NC(=S)N1 (stereo not given),2.4,7.3%,?,-15.7%[46.1 µM],15.9%,9.3%
Cc1ccc2[nH]c(=O)c(CN(Cc3cccs3)Cc3nnnn3CC3CCCO3)cc2c1 (stereo not given),0.0,-2.6%,20µM*,?,4.0%,-3.9%
S=c1[nH]nc(-c2cccc(Br)c2)o1,8.9,?,6.31µM*,15.6%[46.1 µM],10.9%,1.6%
N#CCCn1c(=O)cnc2cnc(N3CCNCC3)nc21,0.9,.,?,.,21.9%,0.0%
COc1ccccc1/C=N/NC(=O)CNC(=O)c1ccccc1,1.0,-0.9%,.,-17.1%,9.1%,3.5%
COc1ccc(/C=C2\SC(=O)N(CC(=O)Nc3cccnc3)C2=O)cc1OC,-1.7,-6.2%,1.1%,-7.2%,44.7µM*,2.3%
O=c1c2ccccc2nnn1CSc1nnc(C2COc3ccccc3O2)n1-c1ccccc1 (stereo not given),1.2,2.2%,-15.2%,-12.2%[46.1 µM],0.5%,-7.1%
C=CCNC(=S)N1CCN(c2ncc(C(F)(F)F)cc2Cl)CC1,2.9,-24.4%,?,24.7%,14.7%,3.6%
Cc1ccc(N2C(=O)N3[C@H](c4ccc(F)cc4)[C@@H]4C(=O)N(C5CCCCC5)C(=O)[C@@H]4[C@]3(C)C2=O)cc1,-3.2,.,.,.,0.1%,.
CCOC(=O)CCCCC(=O)c1[nH]c(=O)[nH]c1CSc1nnc2c3ccccc3n(C(C)C)c2n1,0.7,-7.4%,12.6µM*,-2.3%,2.0%,-4.7%
COC(=O)CSc1nc2c(c(=O)n(C)c(=O)n2C)n1CCC(C)C,3.5,-11.3%,12.6µM*,-4.5%[46.1 µM],-23.2%,4.4%
COc1ccc2nc(Nc3sc4c(c3C(N)=O)CCCC4)sc2c1,2.9,0.8%,8.91µM*,-7.9%,44.7µM*,197.8%
Cc1cc2nc3s/c(=C/c4ccc(-c5ccccc5C(=O)O)o4)c(=O)n3c2cc1C,4.2,.,.,.,79.4µM*,.
Cc1cccc(-n2c(CNC(=O)c3ccc(S(=O)(=O)N(C)C)cc3)nnc2SCC(=O)Nc2ccc(F)cc2)c1,-1.7,-9.0%,0.447µM*,14.2%,2.1%,5.1%
S=C(NCc1ccccn1)Nc1ccccc1,3.0,7.2%,9.8%,14.1%,1.4%,-3.7%
Cc1cccc(C)c1NC(=O)[C@H](C)N,-0.1,-1.3%[25.5 µM],6.2%[20.9 µM],.,-0.8%,-16.9%[21.6 µM]
COC1CCN(Cc2c(C(=O)N3CCN(C4CCCCC4)CC3)nc3ccccn23)CC1,.,.,.,.,-10.0%,.
CCOC(=O)c1sc(=S)n(-c2cc(OC)ccc2OC)c1N,4.1,-26.9%,3.16µM*,-8.5%[46.1 µM],-89.3%,-12.8%
CCOC(=O)c1sc(NC(=O)c2cc(-c3ccc(C)cc3)nc3ccccc23)c(C#N)c1C,4.6,-9.1%,?,2.5%[46.1 µM],20µM*,-1.7%
Cc1cnc(C(=O)N2CCN(S(=O)(=O)c3ccc4ccccc4c3)CC2)cn1,-0.9,-0.7%,12.6µM*,-24.6%[46.1 µM],-24.9%,-10.4%
COC(=O)c1ccc(NS(=O)(=O)c2ccc3[nH]c(=O)oc3c2)cc1,11.0,.,.,.,6.6%,.
CC(=O)Nc1cccc(-c2nnc(SCC(=O)n3c4c(c5ccccc53)CCCC4)n2C)c1,-0.9,-2.5%,22.4µM*,-20.7%[46.1 µM],?,21.3%
COC(=O)c1c(NC(=O)c2ccccc2[N+](=O)[O-])sc2c1CC(C)(C)NC2(C)C,5.2,5.3%,-0.8%,18.6%,3.4%,14.8%
CCN(CC)c1ccc(/C=N/NC(=O)OC)c(O)c1,-1.9,12.6µM*,?,-12.6%[46.1 µM],-21.1%,-10.6%
SMILES,FBPA coupling cs,JMJD2E inh,ALDH1A1 block,NPSR antagonist,Sfp inh,GoLoco inh red
CCC(C)NC(=O)c1cc(-c2ccc(OC)cc2)on1 (stereo not given),-0.9,-15.2%,-10.8%,-11.1%[46.1 µM],8.2%,2.8%
Fc1ccc(-c2nc3ccncc3[nH]2)cc1,-0.4,-1.1%,?,-1.5%[46.1 µM],-1.1%,17.6%
Cc1onc(-c2ccccc2)c1C(=O)Nc1sc2c(c1C#N)CCC2,1.6,-6.9%,?,-2.5%[46.1 µM],-82.8%,44.3%
O=C(O)/C=C/C(=O)Nc1ccc(Oc2ccc(NC(=O)/C=C/C(=O)O)cc2)cc1,8.6,-2.4%,?,16.3%,-12.6%,-9.0%
CC(C(=O)N1CCN(Cc2ccc3c(c2)OCO3)CC1)n1cc([N+](=O)[O-])cn1 (stereo not given),0.2,.,.,.,14.9%,.
Cc1c(N=C2C=CC(=O)c3ccccc32)c(=O)n(-c2ccccc2)n1C,-52.0*,?,?,10µM*,17.8µM*,-1.0%
O=C(CCN1C(=O)/C(=C\c2cccs2)SC1=S)Nc1ccc(C(=O)O)cc1,.,.,.,.,12.9%,.
COc1cnn(-c2ccccc2)c(=O)c1OC,3.1,-25.2%,.,14.5%,0.4%,4.2%
CC(=O)Oc1ccc2c(c1)CCC1C2CC[C@@]2(C)C1CC(OC(C)=O)C2OC(C)=O (stereo not given in full),4.6,-5.3%,2.0%,.,1.6%,3.3%
CCOC(=O)c1c(-c2ccc(OC)cc2)csc1/N=C/C1C(=O)CCCC1=O,-12.7,-8.8%,5.01µM*,-14.6%,-34.6%,26.9%
C[N+](C)(C)CCCCCC[N+](C)(C)C,7.5,5.9%,1.8%,?,19.5%,7.8%
COc1ccc2c(c1)C(c1ccccc1C)CC(=O)O2 (stereo not given),-4.7,.,31.6µM*,.,-9.5%,4.0%[88.7 µM]
FC(F)(F)c1cccc(OCC2CNC(=S)O2)c1 (stereo not given),1.3,-6.9%,.,8.3%,12.3%,-1.6%
CCOC(=O)c1sc(=S)n(-c2ccccc2Cl)c1SC,-1.0,-1.1%,17.8µM*,-23.4%[46.1 µM],0.5%,21.5%
COc1cc2c(cc1OC)C1O[C@](CCCCN3C(=O)c4ccccc4C3=O)(C2)OC2=C1C(=O)CC(C)(C)C2,-12.2,.,.,.,-14.1%,.
N#CC(c1ccc(O)cc1)N1CCOCC1 (stereo not given),0.7,-5.7%,7.94µM*,3.1%[46.1 µM],-2.3%,-4.9%
COc1ccc(C2=CC(=O)OC3(CCCC3)O2)cc1,2.7,-7.0%,12.6µM*,-17.5%[46.1 µM],1.9%,6.3%
C=CCOC(=O)C1=C(C)N=C2SCCC(=O)N2C1c1ccc(OC(=O)c2ccco2)cc1 (stereo not given),-1.4,-5.3%,20µM*,-23.1%[46.1 µM],3.4%,8.6%
COCCn1c(=NC(=O)c2ccc(S(=O)(=O)N3CCc4ccccc4C3)cc2)sc2cc(S(N)(=O)=O)ccc21,-0.2,3.98µM*,?,-24.1%,-1.2%,4.0%
CCCCN1C(=O)c2ccc(C(=O)NCCN3C(=O)S/C(=C\c4cccnc4)C3=O)cc2C1=O,8.7,3.1%,1.26µM*,-13.4%,-2.6%,12.8%
COC(=O)C1(C)NC(c2ccc(Cl)cc2)C2C(=O)N(c3ccccc3)C(=O)C21 (stereo not given),4.0,.,.,.,21.2%,.
O=C(NCCNc1ccc([N+](=O)[O-])cc1C(F)(F)F)c1cccc(F)c1,1.0,3.7%,?,-7.2%,-1.7%,7.4%
COc1cc(OC)cc(C(=O)NCc2ccc3[nH]c(C)cc3c2)c1,-1.3,-5.0%,?,0.5%,-4.7%,4.1%
CSc1ccc(S(=O)(=O)Nc2ccc(OCC(=O)N3CCOCC3)cc2)cc1,1.6,-36.0%,12.6µM*,-0.7%,-24.6%,10.9%
